Source: PubChem BioAssay AID1251 (SRMLSC, 2008)
Out of some 200,000 compounds screened, about 720 (0.36%) were called active. Cut-off read from the data, not from the text of the source: active = inhibition above about 30%; inactive = the rest, inconclusive results apart. The full list was thinned out, with actives kept by preference.

Test: inhibitors of arbovirus infection in cells – cell-based, full library, 10K replicate subset, primary screen (AID 1251)
[1] = arbovirus infection cell-based antiviral screen, at 10 µM, stronger effect = higher value

**Q.** For `NC(=O)COc1ccc(NC(=O)c2ccccc2-c2ccccc2)cc1`, which inhibition [1] is on record?
**A.** -1.27% (inactive)

**Q.** Which inhibition (arbovirus infection cell-based antiviral screen; at 10 µM; stronger effect = higher value) does the source give for `COCCn1c(SCC(=O)Nc2cc(Cl)ccc2OC)nc2c(c1=O)SC(C)C2` (stereo unspecified) here?
**A.** 31.7% (active)

**Q.** What about the inhibition (arbovirus infection cell-based antiviral screen; measured here: 10K subset replicate screen; at 10 µM; stronger effect = higher value) of the same molecule?
**A.** 23%

**Q.** Which inhibition [1] does the source give for `CCn1c(SCC(=O)Nc2ccccc2F)nc2c(c1=O)SC(C)C2` (stereo unspecified) here?
**A.** 13.7% (inactive)

**Q.** With `CC1Cc2nc(SCC(=O)Nc3ccccc3F)n(C)c(=O)c2S1` (stereo unspecified) as the molecule, how does the inhibition [1] read?
**A.** 6.16% (inactive)

**Q.** With `CC(=O)Nc1ccc(SCC(=O)Nc2ccccc2Oc2ccccc2)cc1` as the molecule, how does the inhibition [1] read?
**A.** -11.3% (inactive)

**Q.** Which inhibition [1] does the source give for `O=C(CSc1ccccc1)Nc1cc(Cl)ccc1Oc1ccccc1` here?
**A.** 31.3% (active)

**Q.** For `COc1ccc(C)cc1NC(=O)CSc1ccc(Cl)cc1`, which inhibition [1] is on record?
**A.** 3.07% (inactive)

**Q.** Which inhibition [1] does the source give for `C=Cn1c(C(=O)O)ccc1-c1ccc(OC)cc1` here?
**A.** -6.55% (inactive)

**Q.** With `CCn1c(-c2cccnc2Cl)nc2cc(C)c(C)cc21` as the molecule, how does the inhibition [1] read?
**A.** 9.84% (inactive)

**Q.** For `CCn1cnc2scc(-c3ccc(C)c(C)c3)c2c1=O`, which inhibition [1] is on record?
**A.** -10.7% (inactive)

**Q.** Which inhibition [1] does the source give for `Cc1cc(F)ccc1S(=O)(=O)Nc1ncnc2scc(-c3ccc(F)cc3)c12` here?
**A.** 34.8% (active)

**Q.** Which inhibition [1] does the source give for `COc1ccc(-c2csc3ncnc(Oc4ccc5c(C)cc(=O)oc5c4)c23)cc1` here?
**A.** -19% (inactive)

**Q.** With `Cc1cccc(C)c1NC(=O)Nc1ccccc1-n1ccnc1` as the molecule, how does the inhibition [1] read?
**A.** 0% (inactive)

**Q.** Which inhibition [1] does the source give for `CCN(/N=C/c1ccc(N(C)C)cc1)c1nc2ccccc2[nH]1` here?
**A.** -9.69% (inactive)

**Q.** With `CCNC(=S)NNC(=O)C1CCN(Cc2ccccc2)CC1` as the molecule, how does the inhibition [1] read?
**A.** 0.25% (inactive)

**Q.** For `CCN(CCO)C(=S)Nc1cc(C(=O)OC)ccc1C(=O)OC`, which inhibition [1] is on record?
**A.** -0.56% (inactive)

**Q.** With `CC(=O)Nc1ccc(Sc2ccccc2C(=O)N2CCCC2)cn1` as the molecule, how does the inhibition [1] read?
**A.** 12.2% (inactive)

**Q.** For `CN(C)c1nc(-c2cccnc2)nc(-c2ccc(Cl)cc2)c1C#N`, which inhibition [1] is on record?
**A.** -9.56% (inactive)

**Q.** Which inhibition [1] does the source give for `O=C(CCN1CCN(C/C=C/c2ccccc2)CC1)Nc1cccc(F)c1` here?
**A.** -4.37% (inactive)

**Q.** With `CC/C(=N\NC(=S)NC(C)C)c1ccc(OC(F)F)cc1` as the molecule, how does the inhibition [1] read?
**A.** 1.93% (inactive)

**Q.** Which inhibition [1] does the source give for `CC(Nc1nc(N2CCCC2)nc2ccccc12)c1ccccc1` (stereo unspecified) here?
**A.** -47.5% (inactive)

**Q.** For `CC(=O)NC(CC(=O)O)c1ccc(F)cc1` (stereo unspecified), which inhibition [1] is on record?
**A.** 4.26% (inactive)

**Q.** Which inhibition [1] does the source give for `Cc1ccc(C(CC(=O)O)Nc2nc(N3CCCCC3)nc(N3CCCCC3)n2)cc1` (stereo unspecified) here?
**A.** 31.3% (active)

**Q.** With `O=[N+]([O-])c1ccc2oc(-c3cccc(O)c3)nc2c1` as the molecule, how does the inhibition [1] read?
**A.** 0.35% (inactive)

**Q.** Which inhibition [1] does the source give for `COc1ccc(Nc2nc(NCc3ccco3)nc(N/N=C/c3ccccc3Cl)n2)cc1` here?
**A.** -9.8% (inactive)

**Q.** Which inhibition [1] does the source give for `CC1CCCC(NC(=O)c2cccc(N3CCCC3=O)c2)C1C` (stereo unspecified) here?
**A.** 15.1% (inactive)

**Q.** For `O=C(Nc1ccc(-c2ccc3nncn3n2)cc1)C1CCCCC1`, which inhibition [1] is on record?
**A.** 2.96% (inactive)

**Q.** With `CC(CC(=O)O)C(=O)c1ccc(Cl)c([N+](=O)[O-])c1` (stereo unspecified) as the molecule, how does the inhibition [1] read?
**A.** 5.76% (inactive)

**Q.** For `CCO[C@@H]1OC(C(=O)N2CCOCC2)=C[C@H](C)[C@H]1CCCO`, which inhibition [1] is on record?
**A.** 1.57% (inactive)

**Q.** For `COc1ccc(C(=O)OCC(=O)NC(=O)CCSc2ccccc2)cc1`, which inhibition [1] is on record?
**A.** -0.73% (inactive)

**Q.** For `Cc1ccccc1Nc1scc(-c2ccc(Br)cc2)[n+]1-c1ccccc1C`, which inhibition [1] is on record?
**A.** 15.8% (inactive)

**Q.** Which inhibition [1] does the source give for `O=C(CC1C(=O)NCCN1Cc1ccc(-c2ccccc2)cc1)NCC1CCOCC1` (stereo unspecified) here?
**A.** 1.09% (inactive)

**Q.** Which inhibition [1] does the source give for `Cc1ccc(CNC(=O)Cn2c(=O)c3sccc3n(Cc3cccc([N+](=O)[O-])c3)c2=O)cc1` here?
**A.** -23.2% (inactive)

**Q.** Which inhibition [1] does the source give for `C/C(=N\NC(=O)c1ccc(NS(=O)(=O)c2cccs2)cc1)c1ccc2ccccc2c1` here?
**A.** -27.7% (inactive)

**Q.** Which inhibition [1] does the source give for `Cc1ccccc1CSc1nnc(-c2ccccc2)c(=O)[nH]1` here?
**A.** 1.96% (inactive)

**Q.** With `c1ccc(CSc2nnc(-c3ccco3)c(-c3ccco3)n2)cc1` as the molecule, how does the inhibition [1] read?
**A.** 13.1% (inactive)

**Q.** With `O=c1[nH]c(SCc2ccccc2)nnc1-c1ccccc1` as the molecule, how does the inhibition [1] read?
**A.** 33.1% (active)

**Q.** For `O=C(Cn1cnc([N+](=O)[O-])n1)NCCc1ccccc1`, which inhibition [1] is on record?
**A.** -2.73% (inactive)

**Q.** For `CC(=O)Oc1ccccc1C(=O)Nc1ncc([N+](=O)[O-])s1`, which inhibition [1] is on record?
**A.** 31.3% (active)

**Q.** Which inhibition [1] does the source give for `O=C(CCc1ccccc1)Nc1ncc([N+](=O)[O-])s1` here?
**A.** 14.4% (inactive)

**Q.** Which inhibition [1] does the source give for `O=C(Cc1c(F)cccc1Cl)Nc1ncc([N+](=O)[O-])s1` here?
**A.** 25.4% (inactive)

**Q.** For `Cc1nc(-c2ccc(NC(=O)c3cccs3)cc2)cs1`, which inhibition [1] is on record?
**A.** -9.57% (inactive)

**Q.** Which inhibition [1] does the source give for `Cc1ccc(-c2csc(NNC(=O)c3ccccc3)n2)cc1` here?
**A.** -29.2% (inactive)

**Q.** For `Cc1ccc(-c2csc(NC(=O)c3cccs3)n2)cc1`, which inhibition [1] is on record?
**A.** 103% (active)

**Q.** For `COc1ccc(OC)c(-c2c(=O)n(OCc3ccccc3Br)c3ccccc3[n+]2[O-])c1`, which inhibition [1] is on record?
**A.** 6.28% (inactive)

**Q.** For `O=C(COC(=O)c1ccccc1)Nc1ccccc1Sc1ccccc1`, which inhibition [1] is on record?
**A.** -1.75% (inactive)

**Q.** Which inhibition [1] does the source give for `O=c1[nH]c(CN2CCN(S(=O)(=O)c3ccc4c(c3)OCCO4)CC2)nc2sc3c(c12)CCCC3` here?
**A.** 11.3% (inactive)

**Q.** For `CCCCOc1ccc(NC(=O)[C@@H]2CCCN2C(=O)C2CCN(S(=O)(=O)c3ccc(C)cc3)CC2)cc1`, which inhibition [1] is on record?
**A.** -16.3% (inactive)

**Q.** For `Cc1cc(C)c(C#N)c(N2CCC(C(N)=O)CC2)n1`, which inhibition [1] is on record?
**A.** 2.87% (inactive)

**Q.** With `CC(NC(=O)C(=O)NN=C1CCC(C(C)(C)C)CC1)c1ccccc1` (stereo unspecified) as the molecule, how does the inhibition [1] read?
**A.** 1.88% (inactive)

**Q.** For `Cc1sc2nc(CC(N)=O)[nH]c(=O)c2c1-c1ccccc1`, which inhibition [1] is on record?
**A.** 3.01% (inactive)

**Q.** With `Cc1ccsc1C1C(C#N)=C(N)OC2=C1C(=O)CC(C)C2` (stereo unspecified) as the molecule, how does the inhibition [1] read?
**A.** -1.92% (inactive)

**Q.** Which inhibition [1] does the source give for `C=CCN1C(=O)C(O)(CC(=O)c2ccccn2)c2ccccc21` (stereo unspecified) here?
**A.** -2.77% (inactive)

**Q.** For `Cc1ccc(NC(=O)N2CCC(c3nc4c(nnn4Cc4c(F)cccc4Cl)c(=O)[nH]3)CC2)cc1`, which inhibition [1] is on record?
**A.** -3.45% (inactive)

**Q.** With `Cc1ccc(C)c(Cn2nnc3c(=O)[nH]c(C(=O)Nc4ccc(F)cc4)nc32)c1` as the molecule, how does the inhibition [1] read?
**A.** 39.7% (active)

**Q.** For `O=C(Nc1ccc(F)cc1)N1CCCC(c2nc3c(nnn3Cc3ccccc3Cl)c(=O)[nH]2)C1` (stereo unspecified), which inhibition [1] is on record?
**A.** 12.4% (inactive)

**Q.** With `CSCCNCc1cn(-c2ccc(F)cc2F)nc1-c1ccccc1C` as the molecule, how does the inhibition [1] read?
**A.** -1.44% (inactive)

**Q.** For `CCOC(=O)Cc1ncccc1C(=O)Nc1ccc(OC(F)(F)F)cc1`, which inhibition [1] is on record?
**A.** 4.21% (inactive)

**Q.** For `Cc1nn(Cc2ccc(Cl)cc2)c(Cl)c1/C=N/NC(=O)CNc1ccccc1F`, which inhibition [1] is on record?
**A.** -16.6% (inactive)

**Q.** With `CC(=O)Nc1ccc(NC(=S)NC(=O)c2ccc([N+](=O)[O-])c(C)c2)cc1` as the molecule, how does the inhibition [1] read?
**A.** -7.89% (inactive)
